From PubChem
GDH-TPI counter: GDH-TPI coupling enzyme inhibitors, primary screen, artefact control for M. tuberculosis FBA inhibitor project, biochemical, absorbance, full deck; GDH-TPI coupled enzyme counterscreen, NADH absorbance; inhibition, % at 4.8 µM; actives 1.2% (n = 360,000); in the data active = inhibition above about 30%;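 also: 0% = DMSO wells and 100% = wells lacking the enzyme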
Rv3671c inh: Rv3671c serine protease inhibitors, primary screen, biochemical, fluorescence polarization, M. tuberculosis H37Rv | AID 2606, 2010 | actives 0.048% (n = 320,000) | inhibition, % at 5.96 µM | P9WHR9; in the data active = inhibition above about 38%;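 also: extracellular domain of Rv3671c used as enzyme; 0% = enzyme with DMSO and 100% = no enzyme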
FBA Mtb inh: Mtb FBA enzyme inhibitors, primary screen, biochemical, fluorescence, strain H37Rv. inhibition, % at 1 µM. purified M. tuberculosis FBA, fluorescence read-out. actives 2.3% (n = 360,000); in the data active = inhibition above about 27%;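 also: 0% = vehicle and 100% = reference inhibitor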
UGM FP inh: M. tuberculosis UGM enzyme inhibitors, primary screen, biochemical, fluorescence polarization, single point. purified UGM, fluorescence polarization probe displacement. inhibition, % at 10 µM. AID 504406, 2011. actives 0.06% (n = 320,000); in the data active = inhibition above about 10%, passing the limit was not always enough
RecA splice inh: Mtb RecA intein splicing inhibitors, primary screen, biochemical, fluorescence, HTS; Protein RecA (Mycobacterium tuberculosis (strain ATCC 25618 / H37Rv)), P9WHJ3; cell-free RecA intein splicing; inhibition, % (no concentration beside the values); actives 0.75% (n = 290,000); AID 2221, 2009; in the data active = inhibition above about 30%;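 also: 0% = vehicle wells and 100% = reference inhibitor control wells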
Vc quorum ag: inducers of Vibrio cholerae quorum light production without autoinducers, primary screen, BH1578 luxS cqsA deficient, single point; AID 588436, 2011; V. cholerae BH1578 lux reporter, luminescence, 6 h; actives 0.16% (n = 350,000); activation, % at 18.7 µM; in the data active = activation mostly above about 9.7%, no sharp cut-off
An asterisk follows results filed as active; i = inactive; . = no result shown; + = active, no number. Sampled rows, rich in hits. Any-hit rate of the full collection: about 4.1%.

SMILES	GDH-TPI counter	Rv3671c inh	FBA Mtb inh	UGM FP inh	RecA splice inh	Vc quorum ag
O=C(CC1S/C(=N/N=C/C=C/c2ccccc2)NC1=O)Nc1ccc(C(=O)O)cc1 (configuration not stated)	57*	-4	3	4	-2	-1
CCN(CC)c1ccc(/C=N/NC(=O)c2ccoc2C)c(O)c1	37*	2	12	2	-2	0
Cc1ccc(S(=O)(=O)NCCS(=O)(=O)N2CCN(c3ccc(F)cc3)CC2)cc1	7	-4	6	-3	1	-2
CN(CCCn1ccc(N)nc1=O)Cc1ccco1	-9	.	-1	.	.	-1
Fc1cccc(F)c1-c1nc(-c2ccncc2)no1	-5	3	0	0	2	0
CN(CC(=O)Nc1ccc(Cl)cc1)CC(=O)N1CCc2ccccc21	2	.	5	.	.	i
CN(C)C=Nc1ccc2nn(-c3ccccc3)nc2c1	10	-5	177*	-4	-26	0
COc1ccc(/C=N/Nc2nc(C)c([N+](=O)[O-])c(N(C)c3ccccc3)n2)cc1OC	45*	-1	-3	2	-1	0
CCOC(=O)/C(C#N)=N/Nc1ccc(S(=O)(=O)N2CCc3ccccc32)cc1	17	-7	-7	0	2	i
Cc1cccc(CNc2ccc(S(=O)(=O)N3CCCCC3)cc2)c1	1	-7	1	1	.	-2
COc1ccc(C=C2OC(=O)C(C(C)=O)=C2O)cc1	59*	.	14	.	.	i
Cc1ccc2cc(COC(=O)c3ccco3)c(=O)[nH]c2c1	5	1	3	-3	-3	17*
O=C(O)CCCCCCCCc1cn(CCc2c[nH]c3ccccc23)nn1	5	-3	2	2	-1	-1
CCOC(=O)C1C(=O)C=C(c2ccc(NS(C)(=O)=O)cc2)CC1c1ccco1 (configuration not stated)	33*	1	10	3	-8	2
Cc1ccc2[nH]c3ccccc3c(=O)c2c1	-1	-4	136*	2	-386	i
COC(=O)c1ccc(C2NC(=S)N(c3ccccc3)C(C)=C2C(=O)Nc2ccccc2OC)cc1 (configuration not stated)	8	0	+	0	2	.
CSc1nc2ccc(NC(=O)c3ccc(F)c(F)c3)cc2s1	1	-10	1	0	2	0
COc1ccc(-c2nc(C#N)c(NCCN(C)C)o2)cc1	11	3	123*	2	-1	0
CN(C)CCCNc1oc(-c2ccc(Cl)cc2)nc1C#N	17	3	173*	-1	2	3
COc1ccc(/C=N/NS(=O)(=O)c2ccc(C)cc2)cc1OC(=O)c1ccccc1	13	-29	128*	1	-5	-5
Cc1cc2nc(-c3ccc[nH]c3=O)n(Cc3cccc(F)c3)c2cc1C	23	-5	149*	1	-2	0
COc1cc(/C=C/c2[nH]c(=O)[nH]c(=O)c2[N+](=O)[O-])cc(OC)c1O	31*	.	-4	-1	-6	0
COc1ccccc1/C=C/C(=O)NCC(=O)N=Nc1c(O)[nH]c2ccccc12	36*	-8	4	6	-3	0
COc1ccc(-c2c(C#Cc3ccsc3)c3ccccc3n2C)cc1	12	-3	3	0	0	i
O=C(CN1C(=O)S/C(=C\C=C\c2ccccc2)C1=O)Nc1cccc(O)c1	32*	-98	-3	-3	5	1
SMILES	GDH-TPI counter	Rv3671c inh	FBA Mtb inh	UGM FP inh	RecA splice inh	Vc quorum ag
COc1cc2c(cc1NCc1ccc3c(c1)OCO3)oc1ccccc12	15	11	21	-1	1	4
CCOC(=O)c1c(NC(=O)COC(=O)Cc2n[nH]c(=O)c3ccccc23)sc(C(=O)N(C)C)c1C	6	-8	-3	1	0	i
COc1cc(C(=O)NN=Cc2ccc(N(CCCl)CCCl)cc2)cc(OC)c1OC	61*	.	9	.	.	0
Cc1nc(N)sc1C(=O)N/N=C/c1ccco1	38*	0	-1	1	-2	i
O=C1CCC/C1=C/Nc1ccc(Cl)cc1	32*	6	-2	-1	0	1
Cc1cc(C(=O)N/N=C/C=C/c2cccc([N+](=O)[O-])c2)n[nH]1	24	5	-5	-1	-1	-1
COc1ccc2ccc(OC)c(/C=N/NC(=O)c3cc4ccccc4o3)c2c1	32*	.	4	.	.	i
Cc1c(NC(=O)COC(=O)c2ccc(F)c(S(=O)(=O)N3CCOCC3)c2)c(=O)n(-c2ccccc2)n1C	-4	-12	1	0	0	0
Cc1occc1C(=O)n1cnc2ccccc21	.	0	.	3	0	.
O=C(NCc1cccnc1)c1ccccc1NS(=O)(=O)c1ccc(F)cc1	-6	7	9	-2	5	i
O=C(N/N=C/c1c[nH]c2ccccc12)c1cc(Br)ccc1O	31*	12	6	0	-2	1
CC1=NN(c2ccccc2)C(=O)/C1=C\c1cc(C)n(C)c1C	8	0	-14	1	22	-1
COc1ccc(C=C2NC(=O)NC2=O)cc1O	43*	.	-2	.	.	i
CCNC(=O)COc1ncnc2scc(-c3ccc(F)cc3)c12	-12	-8	-5	3	-3	0
CN(C)c1ccc(/C=N/Nc2cccc(C(=O)O)c2)cc1	37*	-2	1	1	-5	0
C1CCCC(NC2=NCCO2)CCC1	10	-3	1	0	1	-1
